# Several values for one entry are separate records, joined by “and”; a condition that tells them apart may be missing. Equal entries are not always repeated. Results filed as inconclusive are left out. Entries that show only a call come without a potency. Some structures have more than one record in an assay (separate samples or runs), and their calls can disagree. Activity calls are given as the source filed them. Unless noted, the call rests on the fitted dose curve; in most records, active means well fitted curve in the direction sought with a large enough effect in the repeat runs; inconclusive means weak or mixed curves; inactive means no such curve, though single readings can be large; an effect the other way counts as inactive or inconclusive.
# Columns and labels:
# [1] = qHTS assay to identify small molecule antagonists of the vitamin D receptor (VDR) signaling pathway - cell viability counter screen (AID 743225); further: nearly all actives have a fitted effect of over 50% in size; further: potency means the concentration at half of the fitted maximal effect
# In short: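 Parallel cytotoxicity test: VDR-UAS-bla HEK 293T, 3 nM (final) 1-alpha,25-dihydroxyvitamin D3 with test compound, 16 h, 37C. Endpoint is CellTiter-Glo luminescence in the same wells.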
# [2] = qHTS assay to identify small molecule agonists of the NFkB signaling pathway - cell viability counter screen (AID 1159515; calls by dose curve; further: nearly all actives have a fitted effect of over 55% in size; further: potency means the concentration at half of the fitted maximal effect)
# In short: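 Plate 2,000 NFkB-bla ME-180 cells/well; incubate overnight. Add compounds, 5 hr at 37 C. Add FRET substrate, 1.5 hr RT. Add CellTiter-Glo, 30 min RT; read luminescence.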
# [3] = qHTS assay to identify small molecule agonists of the endoplasmic reticulum stress response signaling pathway (AID 1159516; active means well fitted activation curve with a large enough effect in the signal ratio in the repeat runs, not every such curve was filed as active; the % refers to the signal ratio)
# In short: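 Beta-lactamase expression from the ER stress response element in HeLa reporter cells is quantified with the LiveBLAzer B/G FRET substrate, read at 405 nm excitation after 2 hr at room temperature, following 5 hr compound treatment at 37 C.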
# [4] = qHTS assay to identify small molecule agonists of the endoplasmic reticulum stress response signaling pathway - cell viability counter screen (AID 1159517; calls by dose curve; further: nearly all actives have a fitted effect of over 50% in size; further: potency means the concentration at half of the fitted maximal effect)
# In short: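 Cytotoxicity of test compounds toward ESRE-bla HeLa cells was assessed after 5 hr exposure. The luminescent CellTiter-Glo signal was measured 30 min after reagent addition.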
# [5] = qHTS assay to identify small molecule antagonists of the retinoid-related orphan receptor gamma (ROR-gamma) signaling pathway - cell viability counter screen (AID 1159520); further: nearly all actives have a fitted effect of over 50% in size; further: potency means the concentration at half of the fitted maximal effect
# In short: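 Tet-on ROR gamma CHO cells (1,000/well) were plated 4 hr, given compounds in DMSO for 2 hr at 37 C, then induced with 1 uM final doxycycline for 16 hr. Viability was read as ATP by CellTiter-Glo luminescence after 30 min.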
# [6] = target: Nuclear receptor ROR-gamma (Homo sapiens) (UniProt P51449); test: qHTS assay to identify small molecule antagonists of the retinoid-related orphan receptor gamma (ROR-gamma) signaling pathway (AID 1159521; further: nearly all actives have a fitted effect of over 50% in size; further: potency means the concentration at half of the fitted maximal effect)
# In short: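 Decreased RORE-driven luciferase luminescence indicates antagonism. Tet-on RORγ CHO cells received compound, then 1 uM final doxycycline 2 h later; signal read after 16 h incubation.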
# [7] = qHTS assay to identify small molecule agonists of the AP-1 signaling pathway - cell viability counter screen (AID 1159525; calls by dose curve; further: nearly all actives have a fitted effect of over 55% in size; further: potency means the concentration at half of the fitted maximal effect)
# In short: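 Each titration point was normalised to DMSO and tetra n-octyl ammonium bromide controls. The read was Cell Titer Glo luminescence after 30 min at RT, following 5 h compound exposure of ME-180 AP-1-bla cells at 37 °C.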
# [8] = qHTS assay to identify small molecule agonists of the AP-1 signaling pathway (AID 1159526; calls by dose curve)
# [9] = target: Retinoic acid receptor RXR-alpha (Homo sapiens) (UniProt P19793); test: qHTS assay to identify small molecule agonists of the RXR signaling pathway (AID 1159527; calls by dose curve; further: nearly all actives have a fitted effect of over 35% in size)
# Retinoic acid receptor RXR-alpha (Homo sapiens), sequence (P19793 whole entry, looked up): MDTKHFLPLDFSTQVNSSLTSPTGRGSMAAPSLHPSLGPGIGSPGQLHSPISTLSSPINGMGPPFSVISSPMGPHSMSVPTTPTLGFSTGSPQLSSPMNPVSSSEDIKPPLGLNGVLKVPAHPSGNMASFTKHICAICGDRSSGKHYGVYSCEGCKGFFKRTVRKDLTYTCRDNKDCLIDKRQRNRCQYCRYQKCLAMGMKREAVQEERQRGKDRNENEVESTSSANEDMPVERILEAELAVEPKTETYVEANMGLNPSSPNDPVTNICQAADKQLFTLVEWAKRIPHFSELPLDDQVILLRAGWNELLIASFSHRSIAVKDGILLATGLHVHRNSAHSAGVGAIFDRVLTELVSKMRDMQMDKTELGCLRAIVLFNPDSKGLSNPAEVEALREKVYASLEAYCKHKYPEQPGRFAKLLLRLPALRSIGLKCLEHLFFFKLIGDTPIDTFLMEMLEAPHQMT
# In short: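 16 hr incubation of compound-treated RXR-alpha-UAS-bla HEK 293T cells (2% charcoal-stripped FBS, 37 C) preceded a 2 hr room-temperature LiveBLAzer FRET substrate step and blue/green fluorescence measurement.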
# [10] = qHTS assay to identify small molecule agonists of the RXR signaling pathway - cell viability counter screen (AID 1159529); further: nearly all actives have a fitted effect of over 50% in size; further: potency means the concentration at half of the fitted maximal effect
# In short: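 In this parallel viability measure, GeneBLAzer RXR-alpha HEK 293T cells (2% charcoal-stripped FBS) were given a 5 hr preincubation, treated with compounds 16 hr at 37 C, and read by CellTiter-Glo luminescence.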
# [11] = qHTS assay to identify small molecule antagonists of the retinoid acid receptor (RAR) signaling pathway - cell viability counter screen (AID 1159551); further: nearly all actives have a fitted effect of over 35% in size; further: potency means the concentration at half of the fitted maximal effect
# In short: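 Viability of C3RL4 cells is quantified from ATP by luminescence after 6 h treatment at 37 C with compounds and 1 uM retinol.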
# [12] = qHTS assay to identify small molecule antagonists of the estrogen related receptor (ERR) signaling pathway from Tox21 library - cell viability counter screen (AID 1224834); further: nearly all actives have a fitted effect of over 30% in size; further: potency means the concentration at half of the fitted maximal effect
# In short: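 In this quantitative HTS format, ERR cells receive compounds in DMSO and are incubated for 17.5 h at 37 C. Live-cell protease activity is then detected with CellTiter-Fluor.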
# [13] = qHTS assay to identify small molecule antagonists of the estrogen related receptor signaling pathway with the pleiotropic PPARgamma coactivator (PGC) cell viability counter screen (AID 1224822; further: potency means the concentration at half of the fitted maximal effect;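 further: viability read after 17.5 h compound exposure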)
# In short: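 Viable cell signal (CellTiter-Fluor, 30 min, 37 C/5% CO2) was measured in PGC/ERR cells after a 17.5 h compound incubation.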
# [14] = qHTS assay to identify small molecule antagonists of the retinoic acid receptor (RAR) signaling pathway (AID 1159552; further: nearly all actives have a fitted effect of over 50% in size; further: potency means the concentration at half of the fitted maximal effect)
# In short: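 C3RL4 RARE-luc cells, overnight plating; retinol 1 uM final added right after compound; 6 hr 37 C; luciferase read at 30 min RT.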
# [15] = qHTS assay to identify small molecule agonists of the retinoic acid receptor (RAR) signaling pathway (AID 1159553); further: potency means the concentration at half of the fitted maximal effect
# In short: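 Compounds dissolved in DMSO were pinned onto C3RL4 cells seeded the previous day, and plates were held 6 hr at 37 C. RARE-driven luciferase output was then read by luminescence.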
# [16] = qHTS assay to identify small molecule antagonists of the estrogen related receptor (ERR) signaling pathway - cell viability counter screen (AID 1224818);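 further: series mostly up to about 46 µM; viability measured after 17.5 h of compound exposure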
# In short: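 Cytotoxicity check run alongside the ERR antagonist screen: cells exposed to test compounds 17.5 h at 37 C, viability taken as CellTiter-Fluor fluorescence intensity.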
# [17] = qHTS assay to identify small molecule antagonists of the estrogen related receptor (ERR) signaling pathway (AID 1224819)
# In short: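 ERR reporter cells were plated at 2,000 cells/well and left 6 h at 37 C/5% CO2 before pin-tool transfer of compounds in DMSO. After 18 h at 37 C, One-Glo was added and luminescence was read 30 min later at room temperature.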
# [18] = qHTS assay to identify small molecule agonists of the estrogen related receptor (ERR) signaling pathway (AID 1224820)
# In short: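 Luminescence readout (One-Glo, 30 min RT) from NTP-supplied ERR cell line exposed to compounds for 18 h at 37 C. Cells seeded 2,000 per well and pre-incubated 6 h before pin-tool compound transfer.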
# [19] = tested on: estrogen-related receptor alpha (ERRalpha) with PGC-1alpha coactivator, human; test: qHTS assay to identify small molecule antagonists of the estrogen related receptor signaling pathway with the pleiotropic PPARgamma coactivator (PGC) (AID 1224821; calls by dose curve)
# In short: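 PGC/ERR reporter cells; 6 h pre-incubation 37 C/5% CO2; pin-tool compound in DMSO, 18 h 37 C; One-Glo added, 30 min RT; luminescence read. qHTS antagonist mode.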
# [20] = qHTS assay to identify small molecule agonists of the estrogen related receptor signaling pathway with the pleiotropic PPARgamma coactivator (PGC) (AID 1224823)
# In short: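 Luminescence readout (One-Glo, 30 min RT) from PGC/ERR cell line treated 18 h at 37 C with pin-tool-delivered DMSO compound solutions; cells plated 6 h before dosing. Quantitative HTS format.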
SMILES,Potency [1],Potency [2],outcome [3],Potency [4],Potency [5],Potency [6],Potency [7],Potency [8],Potency [9],Potency [10],Potency [11],Potency [12],Potency [13],Potency [14],Potency [15],outcome [16],outcome [17],outcome [18],outcome [19],outcome [20]
CCCC[n+]1cccc(C)c1,inactive,inactive,inactive,inactive,inactive,inactive,inactive,inactive,inactive,inactive,inactive,inactive,,,,,,,,
Oc1cccc2cccnc12,inactive and 8.71 µM (active),inactive and 977 nM (active),inactive,780 nM (active) and 155 nM (active),3.44 µM (active) and inactive,774 nM (active) and 864 nM (active) and inactive,1.23 µM (active) and inactive,inactive,inactive,780 nM (active) and 692 nM (active) and inactive,inactive and 7.7 µM (active),2.74 µM (active) and 2.43 µM (active) and inactive,0.727 µM (active),,,,,,,
Nc1ccc(-c2ccc(N)cc2)cc1,inactive,inactive,inactive,inactive,inactive,inactive,inactive,inactive,,inactive,inactive,inactive,,inactive,inactive,,,,,
OCCOc1ccccc1,inactive,inactive,inactive,inactive,inactive,inactive,inactive,inactive,,inactive,inactive,inactive,,inactive,inactive,,,,,
Cc1cc(Cl)ccc1N,inactive,inactive,inactive,inactive,inactive,inactive,inactive,inactive,,inactive,inactive,inactive,,inactive,inactive,,,,,
CCOP(=S)(OCC)Oc1ccc2c(C)c(Cl)c(=O)oc2c1,inactive,inactive,inactive,inactive,inactive,inactive,inactive,inactive,,inactive,inactive,inactive,,inactive,inactive and 11.9 µM (active),,,,,
COP(=O)(OC)C(O)C(Cl)(Cl)Cl (stereo unspecified),inactive,inactive,inactive,inactive,inactive,inactive,inactive,inactive,,inactive,inactive,inactive,,inactive,inactive,,,,,
Cc1cc(-c2ccc(N)c(C)c2)ccc1N,inactive,inactive,inactive,inactive,inactive,inactive,inactive,inactive,,inactive,inactive,inactive,,inactive,15.1 µM (active),,,,,
COP(=O)(OC)OC=C(Cl)Cl,inactive,inactive,inactive,inactive,inactive,inactive,inactive,inactive,,inactive,inactive,inactive,,,,,,,,
CCC[N+]1(C)CCCCC1,inactive,inactive,inactive,inactive,inactive,inactive,inactive,inactive,,inactive,inactive,inactive,,,,,,,,
COc1ccc(N)cc1,inactive,inactive,inactive,inactive,inactive,inactive,inactive,inactive,inactive,inactive,inactive,,,,,,,,,
Nc1ccc(Cl)cc1,,inactive,inactive,inactive,inactive,inactive,inactive,inactive,,inactive,inactive,,inactive,,,inactive,,,,
Cc1cc(Cl)ccc1OCC(=O)O,inactive,inactive,inactive,inactive,inactive,inactive,inactive,inactive,inactive,inactive,inactive,inactive,,,,,,,,
CCC(=O)C(CC(C)N(C)C)(c1ccccc1)c1ccccc1 (stereo unspecified),,43.8 µM (active) and inactive,inactive,inactive,inactive,48.8 µM (active),inactive,inactive,,43.8 µM (active),inactive,inactive,,inactive,inactive,,,,,
O=C(O)CCl,inactive,inactive,inactive,inactive,inactive,inactive,inactive,inactive,inactive,inactive,inactive,inactive,,inactive,inactive,,,,,
CCCC[N+]1(C)CCCCC1,inactive,inactive,inactive,inactive,inactive,inactive,inactive,inactive,inactive,inactive,inactive,inactive,,,,,,,,
CC[n+]1ccccc1,inactive,inactive,inactive,inactive,inactive,inactive and 1.71 µM (active),inactive,inactive,,inactive,inactive and 54 µM (active),inactive and 30.4 µM (active),,,inactive,,,,,
C[C@]12CCC(=O)C=C1CC[C@@H]1[C@@H]2CC[C@]2(C)C(=O)CC[C@@H]12,inactive,inactive,inactive,inactive,inactive,23.9 µM (active) and inactive,inactive,inactive,,inactive,inactive,inactive,,47.7 µM (active) and inactive,inactive,,,,,
O=[N+]([O-])c1ccccc1O,inactive,inactive,inactive,inactive,inactive,inactive,inactive,inactive,inactive,inactive,inactive,inactive,,inactive,inactive,,,,,
C1CCC(NC2CCCCC2)CC1,inactive,inactive,inactive,inactive,inactive,inactive,inactive,inactive,inactive,inactive,inactive,inactive,,inactive,inactive,,,,,
CCCC[n+]1ccccc1C,inactive,inactive,inactive,inactive,inactive,inactive,inactive,inactive,,inactive,inactive,inactive,,,,,,,,
COCC(=O)N(c1c(C)cccc1C)C(C)C(=O)OC (stereo unspecified),inactive,inactive,inactive,inactive,inactive,inactive,inactive,inactive,,inactive,inactive,inactive,,inactive,inactive,,,,,
CCn1cc[n+](C)c1C,inactive,inactive,inactive,inactive,inactive,inactive,inactive,inactive,inactive,inactive,inactive,inactive,,inactive,inactive,,,,,
O=C(O)C(Cl)(Cl)Cl,inactive,inactive,inactive,inactive,inactive,inactive,inactive,inactive,,inactive,inactive,inactive,,inactive,inactive,,,,,
CCNc1nc(Cl)nc(NCC)n1,inactive,inactive,inactive,inactive,inactive,48.8 µM (active) and inactive,inactive,inactive,,inactive,inactive,inactive,,inactive,inactive,,,,,
O=c1[nH]c(=O)n(Cl)c(=O)n1Cl,inactive,inactive,inactive,inactive,inactive,inactive,inactive,inactive,inactive,inactive,inactive,inactive,,,,,,,,
COc1ccccc1N,inactive,inactive,inactive,inactive,inactive,inactive,inactive,inactive,inactive,inactive,inactive,inactive,,inactive,inactive,,,,,
CC[N+](CC)(CC)CC,inactive,inactive,inactive,inactive,inactive,inactive,inactive,inactive,,inactive,inactive,inactive,inactive,,inactive,inactive,,,,
O=P1(N(CCCl)CCCl)NCCCO1 (stereo unspecified),inactive,inactive,inactive,inactive,inactive,inactive,inactive,inactive,,inactive,inactive,inactive,inactive,,,inactive,inactive,inactive,inactive,inactive
